A selection: hits, their analogues and other compounds. The true share with any hit is near 2%.
Calb FLC: affects C. albicans growth with fluconazole | C. albicans CaCi-2 (fluconazole-resistant clinical isolate) + fluconazole, Alamar Blue growth, 48 h | growth inhibition, % (concentration not given with the values) | hit rate 0.57% among 300,000 | AID 1979;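 active = growth inhibition above about 58% in most replicates, limit read from the data, passing the limit was not always enough; inconclusive = exactly half the replicates above a set limit; inactive = most replicates below a set limit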;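 also: all wells also contain fluconazole at 8 µg/ml as a sub-toxic cotreatment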
Beta apoptosis: blocks beta cell apoptosis | INS-1E cytokine-induced death, ATP luminescence, 48 h; percent of positive-control rescue, neutral wells zero | protection from apoptosis, % (no concentration beside the values) | hit rate 0.8% among 300,000 | AID 435005;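 active = Every replicate reaches about 75%, or at least half do and their mean reaches it too, limit read from the data; inconclusive = At least half of replicates reach the limit but their mean does not; inactive = Under half of replicates reach the limit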;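 also: higher means more ATP so stronger rescue from cytokine killing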
Jurkat NFkB inh: inhibitors of the PMA/ionomycin-induced NF-kB reporter in Jurkat cells. PMA/ionomycin-induced NF-kB luciferase reporter, luminescence. inhibition, % at 4 µM. hit rate 0.53% among 330,000; in the data active = inhibition above about 50%
Shn3 3UTR inh: reduces Shn3 3'UTR luciferase signal in osteoblasts; Clone20 osteoblast Shn3 3'UTR firefly luciferase, 24 h; inhibition, % at 12.5 µM; AID 588674; hit rate 0.52% among 360,000;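 active = mean inhibition of at least 75% with every replicate also reaching 75%; inconclusive = mean inhibition at least 75% but some replicate below; inactive = mean inhibition below 75%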
697 NFkB inh: lowers PMA/ionomycin-induced NF-kB signal in 697 B cells; 697 B-cell NF-kB luciferase reporter, 16 h; inhibition, % at 4 µM; hit rate 0.33% among 330,000; AID 435022; in the data active = inhibition above about 35%
Jurkat NFkB conf: inhibitors of the PMA/ionomycin-induced NF-kB reporter in Jurkat cells, retest; shares compounds with Jurkat NFkB inh; Jurkat NF-kB luciferase, 16 h; inhibition, % at 4 µM; hit rate 27% among 2,700; AID 435020;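 active = inhibition reaching about 45% at 4 µM in either replicate, limit read from the data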
Each line names hits and unclear results; the compound was inactive in the other large screens (follow-up assays come after a bar, where shown).

Nc1nc2ccccc2n1/N=C/c1cccnc1	none
CC(=O)c1ccc(Nc2ccc(-c3ccccc3F)nn2)cc1	none | Jurkat NFkB conf inactive
O=[N+]([O-])c1ccccc1/C=N/Nc1nccnc1Cl	none
O=C1/C(=C/c2cccc(F)c2)Oc2cc(O)ccc21	none
Cc1ccc(NC(=O)Cn2nnc(C(=O)NCc3ccc(Cl)cc3)c2N)cc1F	none
N#CCC(=O)Nc1ccc(C(=O)OCC(=O)c2ccc3c(c2)NC(=O)CO3)cc1	none (no result: Calb FLC)
Cc1ccc(C2=NN(C(=O)CSc3nccn3C)C(c3ccco3)C2)cc1 (stereo unspecified)	Jurkat NFkB inh 63 (no result: Beta apoptosis) | Jurkat NFkB conf inactive
Cc1nn(C)c(C)c1CNC(=O)Nc1cccc(Cl)c1	none
CC1(C)Cc2ccccc2C(/C(=N\Nc2cccc(Cl)c2)C(N)=O)=N1	none
COc1cc(C(=S)N2CCOCC2)ccc1OC(=O)c1cccc(C)c1	none
CC1CCN(c2ncnc3c2cnn3-c2ccccc2)CC1	none (no result: Beta apoptosis) | Jurkat NFkB conf inactive
CS(=O)(=O)Nc1cccc2[nH]ncc12	none (no result: Beta apoptosis)
Cc1nc(-c2ccc(F)cc2)c(CC(=O)N(C)CC(=O)Nc2ccc(F)cc2)s1	none (no result: Beta apoptosis)
Cc1nc2ccccc2n1Cc1ccccc1	none
CC(C)CNC(=O)CSc1nc2nn(-c3ccccc3)c(=O)c-2c2n1CCCCC2	none
COc1ccc(OCc2cc(/C=N\NC(=O)c3ccccc3)ccc2OC)cc1	Jurkat NFkB inh 54 | Jurkat NFkB conf inactive
Cc1cccc(NC(=S)N/N=C/c2cccc(O)c2)c1C	Jurkat NFkB inh 62 | Jurkat NFkB conf inactive
O=C(Nc1nc2ccccc2s1)c1c(F)cccc1Cl	none
CCOC(=O)c1ccc2c(c1)nc(-c1ccccn1)n2CC	none | Jurkat NFkB conf inactive
Cc1ccc(O)c(N=Nc2nccs2)c1	Beta apoptosis 89, Jurkat NFkB inh 59, Shn3 3UTR inh 93 (no result: Calb FLC) | Jurkat NFkB conf 79
O=C(NCCSc1ccccc1)c1ccc(Br)cc1	none | Jurkat NFkB conf inactive
COc1ccc(NC(=O)/C(C#N)=C/c2ccc(-c3ccc(Cl)c(C(=O)O)c3)o2)cc1	none
N=c1c2c(-c3ccccc3)c(-c3ccccc3)n(Cc3ccco3)c2ncn1CCCO	Jurkat NFkB inh 56.2 | Jurkat NFkB conf inactive
Cc1ccc(C(=O)Nc2ncc(Cc3ccc(SC(F)F)cc3)s2)cc1	Jurkat NFkB inh 64 | Jurkat NFkB conf 48
COc1ccc(C(=O)Nc2cc(C)nn2-c2ccc(C)cc2)cc1	none
CCCCC(=O)Nc1sc2c(c1C#N)CC(C)(C)OC2	none
COc1ccccc1NCC(=O)N/N=C/c1cccnc1	none
CNC(=O)C1CC(=O)N(c2ccc(OCC(=O)Nc3ccccc3)cc2)C1 (stereo unspecified)	none (no result: Calb FLC, Beta apoptosis, Jurkat NFkB inh, 697 NFkB inh)
CCOC(=O)Cc1ccc(NC(=O)c2ccccc2Br)cc1	none
COc1ccc(/C=N/Nc2nccnc2Cl)c(OC)c1	none
C[C@@H]1CN([C@@H](C)CO)C(=O)c2ccccc2-c2ccccc2CO[C@@H]1CN(C)S(=O)(=O)c1ccc(C(F)(F)F)cc1	none (no result: Calb FLC, Beta apoptosis, Jurkat NFkB inh, 697 NFkB inh)
Nn1c(COc2ccccc2)nc2ccccc2c1=O	none
Cc1cccc(C)c1NC(=O)CNC(=O)c1cn(-c2ccccc2)nc1-c1ccccc1	none (no result: Beta apoptosis)
COc1cc(C(=O)N2CCN(c3cc(Cl)ccc3Cl)CC2)cc(OC)c1OC	Jurkat NFkB inh 60 | Jurkat NFkB conf 50
CCOC(=O)N1CCC(NC(=O)c2ccc3c(c2)N=C(C)c2c(C)ccc(C)c2S3)CC1	Jurkat NFkB inh 65 | Jurkat NFkB conf 56
CCCOC(=O)c1ccc(NC(=O)Cc2cccs2)cc1	none
Cc1cc2c(cc1C)C(c1cc(Br)ccc1F)CC(=O)N2 (stereo unspecified)	Jurkat NFkB inh 57 | Jurkat NFkB conf inactive
COc1ccc(OC)c(-c2nnc3n2N=C(c2ccc(OC)c(OC)c2)CS3)c1	Jurkat NFkB inh 58 (no result: Calb FLC) | Jurkat NFkB conf inactive
CSCCOC(=O)C1=C(C)NC(=O)NC1c1ccc2c(c1)OCO2 (stereo unspecified)	none
Cc1onc(-c2ccccc2)c1C(=O)Nc1cc(C(F)(F)F)ccc1N1CCOCC1	Calb FLC inconclusive, Jurkat NFkB inh 56 | Jurkat NFkB conf inactive
O=C(Nc1ccc(OC(F)(F)F)cc1)Nc1cccnc1	none
CCOC(=O)c1[nH]c(C=O)c(C(=O)OCC)c1C	Jurkat NFkB inh 59.4 | Jurkat NFkB conf inactive
CCn1c(SCC(=O)N/N=C/c2ccc(C)s2)nc2ccccc21	Jurkat NFkB inh 52.6 | Jurkat NFkB conf inactive
CCC(=O)N1CCC1(C)C(=O)Nc1ccc(C)c(C)c1 (stereo unspecified)	none (no result: Calb FLC, Beta apoptosis, Jurkat NFkB inh, 697 NFkB inh)
Cc1onc(-c2ccccc2)c1C(=O)Nc1ccccc1N1CCOCC1	none
Cc1ccc(S(=O)(=O)N2CCCCC2CCNC(=O)C(=O)NCc2ccccc2)cc1 (stereo unspecified)	Jurkat NFkB inh 63 | Jurkat NFkB conf inactive
O=C(Nc1ccc(F)cc1)c1ccc(CN2CCc3ccccc3C2)cc1	Jurkat NFkB inh 58 | Jurkat NFkB conf inactive
COc1ccc(OC)c(-c2nnc3n2N=C(c2ccc(OC(F)F)c(OCC4CC4)c2)CS3)c1	none (no result: Calb FLC)
NC(=O)c1c(NC(=O)c2cc3ccccc3o2)sc2c1CCC2	none (no result: Shn3 3UTR inh) | Jurkat NFkB conf inactive
COc1ccccc1C(=O)NC(=O)CSc1nc(C)cs1	none
Cc1ccccc1Nc1n[nH]c(=S)s1	none (no result: Calb FLC, Beta apoptosis, Jurkat NFkB inh, 697 NFkB inh)
Cc1ccc(OCCOC(=O)c2c(-c3ccccc3)noc2C)cc1	none
CC(C)Oc1cccc(C(=O)Nc2ccc(Br)cc2F)c1	none | Jurkat NFkB conf inactive
O=C(Nc1ccc(OC(F)F)cc1)c1ccccn1	none
COc1cc(C(=O)Nc2cc(-c3ccccc3)[nH]n2)cc(OC)c1OC	none
CCCCSCc1nc2ccccn2c1Br	none
COc1ccc(N2CCN(C(=O)c3ccc(CNS(=O)(=O)c4ccc(C)cc4)cc3)CC2)cc1	none
COc1cc(C(=O)N/N=C(\C)c2ccc3c(c2)OCO3)cc(OC)c1OC	Jurkat NFkB inh 52 | Jurkat NFkB conf inactive
COc1cc(/C=N/N(C)c2ccccc2)ccc1O	none | Jurkat NFkB conf inactive
O=C(CSc1nnc(Cc2ccccc2)o1)Nc1ccc(N2CCOCC2)cc1	none (no result: Calb FLC)
CC(C)OP(=O)(Nc1cccc2ccccc12)OC(C)C	none
CC(=O)Nc1sc2c(c1-c1nc3ccccc3s1)CCN(C(C)C)C2	Beta apoptosis 100, Jurkat NFkB inh 84 (no result: Calb FLC) | Jurkat NFkB conf inactive
Cc1sc2ncnc(N3CCC(C(=O)NNC(=O)COc4ccc(Cl)cc4)CC3)c2c1C	none (no result: Calb FLC, Beta apoptosis, Jurkat NFkB inh, 697 NFkB inh)
CC1=CC(=O)C=CC1=Nc1ccc(N(C)C)cc1	none (no result: Calb FLC, Beta apoptosis, Jurkat NFkB inh, 697 NFkB inh)
Cc1noc(C)c1COc1cccc(C(=O)OC(C)C(=O)Nc2ccc3c(c2)OCO3)c1 (stereo unspecified)	Jurkat NFkB inh 58 | Jurkat NFkB conf inactive
